According to PubChem BioAssay AID1159580 (chemical genetic matrix, 2015):
Several values for one entry are separate records, joined by “and”; a condition that tells them apart may be missing. Equal entries are not always repeated. About 2,000 (36%) of roughly 5,500 compounds were called active. Another 18% or so got no clear call; they are omitted. This is one part of the list. Values without a mark were called inactive. Cut-off read from the data, not from the text of the source: active = normalized growth mostly below about 0.91 (no sharp cut-off); inconclusive = no clear call, values can overlap the other calls; inactive = mostly above about 0.92.

Test: chemical genetic growth profiling, strain panel (AID 1159580);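 note: tested at 20 µM; growth read once vehicle control cultures reached saturation at 30 °C; 1 = growth at the plate median or of vehicle wells; lower values mean less growth of the strain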
Conditions: S. cerevisiae deletion strains, growth OD

SMILES: C=CCc1ccc(O)c(OC)c1
- normalized growth (locus YAL013W, strain DEP1, active compounds read low): 0.971
- normalized growth (locus YAL021C, strain ccr4, active compounds read low): 1.01
- normalized growth (locus YAL026C, strain drs2, active compounds read low): 1
- normalized growth (locus YAL030W, strain snc1, active compounds read low): 0.989
- normalized growth (locus YBL061C, strain skt5, active compounds read low): 0.986
- normalized growth (locus YBR009C, strain hhf1, active compounds read low): 1.02
- normalized growth (locus YBR021W, strain FUR4, active compounds read low): 1.05
- normalized growth (locus YBR023C, strain chs3, active compounds read low): 1
- normalized growth (locus YBR171W, strain sec66, active compounds read low): 0.994
- normalized growth (locus YBR229C, strain ROT2, active compounds read low): 0.94
- normalized growth (locus YBR231C, strain swc5, active compounds read low): 0.907 (active)
- normalized growth (locus YBR279W, strain paf1, active compounds read low): 0.997
- normalized growth (locus YCL011C, strain gbp2, active compounds read low): 1.01
- normalized growth (locus YCL016C, strain dcc1, active compounds read low): 1.01
- normalized growth (locus YCL029C, strain bik1, active compounds read low): 0.949
- normalized growth (locus YCL061C, strain MRC1, active compounds read low): 1.01
- normalized growth (locus YCL069W, strain vba3, active compounds read low): 0.993
- normalized growth (locus YCR088W, strain abp1, active compounds read low): 0.984
- normalized growth (locus YDL005C, strain med2, active compounds read low): 1.01
- normalized growth (locus YDL035C, strain GPR1, active compounds read low): 0.992
- normalized growth (locus YDL040C, strain nat1, active compounds read low): 0.98
- normalized growth (locus YDL074C, strain BRE1, active compounds read low): 0.967
- normalized growth (locus YDL101C, strain DUN1, active compounds read low): 0.961
- normalized growth (locus YDL185W, strain tfp1, active compounds read low): 0.975
- normalized growth (locus YDL192W, strain arf1, active compounds read low): 0.896 (active)
- normalized growth (locus YDR001C, strain nth1, active compounds read low): 0.982
- normalized growth (locus YDR069C, strain doa4, active compounds read low): 1
- normalized growth (locus YDR101C, strain arx1, active compounds read low): 0.947
- normalized growth (locus YDR137W, strain rgp1, active compounds read low): 0.978
- normalized growth (locus YDR150W, strain NUM1, active compounds read low): 0.938
- normalized growth (locus YDR159W, strain sac3, active compounds read low): 0.949
- normalized growth (locus YDR162C, strain NBP2, active compounds read low): 0.967
- normalized growth (locus YDR195W, strain ref2): 0.925
- normalized growth (locus YDR297W, strain sur2, active compounds read low): 0.988
- normalized growth (locus YDR318W, strain mcm21, active compounds read low): 0.925
- normalized growth (locus YDR334W, strain swr1, active compounds read low): 0.983
- normalized growth (locus YDR335W, strain msn5, active compounds read low): 0.996
- normalized growth (locus YDR388W, active compounds read low): 0.944
- normalized growth (locus YDR392W, strain spt3, active compounds read low): 0.841
- normalized growth (locus YDR502C, strain sam2, active compounds read low): 0.956
- normalized growth (locus YEL003W, strain gim4, active compounds read low): 0.994
- normalized growth (locus YEL037C, strain rad23, active compounds read low): 0.989
- normalized growth (locus YEL061C, strain CIN8 (second series), active compounds read low): 0.992
- normalized growth (locus YEL061C, strain CIN8, active compounds read low): 0.923 (active)
- normalized growth (locus YER015W, strain faa2, active compounds read low): 0.995
- normalized growth (locus YER016W, strain bim1, active compounds read low): 0.994
- normalized growth (locus YER110C, active compounds read low): 0.908
- normalized growth (locus YER111C, strain swi4, active compounds read low): 0.996
- normalized growth (locus YER155C, strain BEM2 (second series), active compounds read low): 0.789 (active)
- normalized growth (locus YER155C, strain BEM2, active compounds read low): 0.93
- normalized growth (locus YER167W, strain BCK2, active compounds read low): 0.911
- normalized growth (locus YFR010W, strain ubp6, active compounds read low): 0.999
- normalized growth (locus YGL078C, strain dbp3, active compounds read low): 0.984
- normalized growth (locus YGL086W, strain mad1, active compounds read low): 0.942
- normalized growth (locus YGL167C, strain pmr1, active compounds read low): 0.984
- normalized growth (locus YGL173C, strain kem1, active compounds read low): 1
- normalized growth (locus YGL227W, strain vid30, active compounds read low): 0.994
- normalized growth (locus YGL240W, strain doc1, active compounds read low): 0.955
- normalized growth (locus YGL248W, strain PDE1, active compounds read low): 0.937
- normalized growth (locus YGL253W, strain hxk2, active compounds read low): 0.994
- normalized growth (locus YGR078C, strain PAC10, active compounds read low): 0.929
- normalized growth (locus YGR135W, strain pre9, active compounds read low): 0.926
- normalized growth (locus YGR252W, strain gcn5, active compounds read low): 1.19
- normalized growth (locus YHR013C, strain ard1, active compounds read low): 0.997
- normalized growth (locus YHR027C, strain rpn1, active compounds read low): 1
- normalized growth (locus YHR030C, strain SLT2, active compounds read low): 0.942 and 0.988
- normalized growth (locus YHR079C, strain IRE1 (second series), active compounds read low): 0.927
- normalized growth (locus YHR079C, strain IRE1, active compounds read low): 0.975
- normalized growth (locus YHR094C, strain hxt1, active compounds read low): 0.939
- normalized growth (locus YHR129C, strain ARP1, active compounds read low): 0.931
- normalized growth (locus YHR142W, strain chs7, active compounds read low): 1.01
- normalized growth (locus YHR200W, strain rpn10, active compounds read low): 0.937
- normalized growth (locus YIL066C, strain RNR3, active compounds read low): 0.921
- normalized growth (locus YIL073C, strain SPO22, active compounds read low): 0.947
- normalized growth (locus YIL125W, strain kgd1, active compounds read low): 0.942
- normalized growth (locus YIR030C, strain dcg1, active compounds read low): 0.929
- normalized growth (locus YJL092W, strain hpr5, active compounds read low): 0.987
- normalized growth (locus YJL095W, strain BCK1 (second series), active compounds read low): 0.992
- normalized growth (locus YJL095W, strain BCK1, active compounds read low): 0.937 and 0.962
- normalized growth (locus YJL115W, strain asf1, active compounds read low): 0.982
- normalized growth (locus YJL129C, strain trk1, active compounds read low): 0.979
- normalized growth (locus YJL134W, strain LCB3, active compounds read low): 0.937
- normalized growth (locus YJL154C, strain vps35, active compounds read low): 0.996
- normalized growth (locus YJL164C, strain tpk1, active compounds read low): 1.02
- normalized growth (locus YJL166W, strain qcr8, active compounds read low): 1.03
- normalized growth (locus YJL168C, strain set2, active compounds read low): 0.929 (active)
- normalized growth (locus YJL187C, strain SWE1 (second series), active compounds read low): 0.978
